Results taken from PubChem BioAssay (Tox21).
Records with an inconclusive call do not appear. Activity calls are given as the source filed them. Unless noted, calls follow the shape of the dose curve; as a rule, active = well fitted curve in the direction sought with a large enough effect in the repeat runs; inconclusive = weak or mixed curves; inactive = no such curve, though single readings can be large; an effect the other way counts as inactive or inconclusive.

What was measured:
[1] = qHTS assay to identify small molecule antagonists of the androgen receptor (AR) signaling pathway using the MDA cell line in the presence of 0.5 nM R1881 - cell viability counter screen (AID 1259242); also: nearly all actives have a fitted effect of over 45% in size
Summary of the method: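 Live-cell protease activity was measured by CellTiter-Fluor fluorescence after 30 min. Before that, MDA-kb2 MMTV-luciferase cells had 16 hr at 37C without CO2, exposed to test compounds and 0.5 nM R1881 final.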

[2] = qHTS assay to identify small molecule HDAC inhibitors (AID 1259364); also: nearly all actives have a fitted effect of over 45% in size; also: potency is read from the fitted curve at half-maximal effect
Summary of the method: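 Luminescence read after 30 min room-temperature HDAC-Glo incubation measures cellular class I/II HDAC activity. Compounds were applied for 2 hr at 37 C to HCT-116 wild-type cells seeded the day before.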

[3] = qHTS assay to identify small molecule HDAC inhibitors - cell viability counter screen (AID 1259365); also: series mostly up to about 92 µM; nearly all actives have a fitted effect of over 50% in size
Summary of the method: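 Wild-type HCT-116 cells, 1,500/well, cultured overnight, then compound-treated 2 h at 37 C. Viability measured as ATP luminescence with CellTiter-Glo after 30 min at room temperature.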

[4] = qHTS assay to identify small molecule agonists of the sonic hedgehog signaling (Shh) pathway - cell viability counter screen (AID 1259366); also: nearly all actives have a fitted effect of over 50% in size; also: potency is read from the fitted curve at half-maximal effect
Summary of the method: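 NIH/3T3-derived Gli1-Luc reporter cells, 2,000 per well, received compound after 4 h and were treated about 23 h at 37C. Viability measured in the same wells by CellTiter-Fluor fluorescence after 1 h.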

[5] = qHTS assay to identify small molecule antagonists of the sonic hedgehog signaling (Shh) pathway - cell viability counter screen (AID 1259367); also: nearly all actives have a fitted effect of over 55% in size; also: potency is read from the fitted curve at half-maximal effect
Summary of the method: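 Fluorescence read-out (CellTiter-Fluor, 1 hr at 37C) taken after 23 hr compound treatment of 3T3 Gli1-Luc cells stimulated with conditioned medium. Cells were seeded at 2,000 per well and pre-incubated 4 hr.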

[6] = qHTS assay to identify small molecule agonists of the sonic hedgehog signaling (Shh) pathway (AID 1259368; calls by dose curve;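 also: NIH/3T3-derived 3T3Gli1-Luc cells carrying a stable Gli1-driven firefly luciferase reporter; series mostly up to about 92 µM; nearly all actives have a fitted effect of over 15% in size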)
Summary of the method: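 Luminescence was read after 30 min at room temperature with luciferase reagent. Before that, 3T3Gli1-Luc cells (NIH/3T3 clone, stable Gli1-Luc reporter; 2,000/well) were exposed to compounds for 24 hr at 37C, 5% CO2, compounds being added 4 hr post-plating.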

[7] = qHTS assay to identify small molecule antagonists of the sonic hedgehog signaling (Shh) pathway (AID 1259369; calls by dose curve; also: nearly all actives have a fitted effect of over 45% in size; also: potency is read from the fitted curve at half-maximal effect)
Summary of the method: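 Antagonist mode: compound added to 3T3 Gli1-Luc cells followed by conditioned-medium stimulation, 24 h at 37 C, 5% CO2. Inhibition taken as loss of Gli1-driven luciferase luminescence.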

[8] = qHTS assay to identify small molecule phospholipidosis (PLD) inducers (AID 1259344; active = well fitted curve in the direction sought with a large enough effect; an effect the other way counts as inactive or inconclusive; also: potency is read from the fitted curve at half-maximal effect)
Summary of the method: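 Read-out is LipidTOX Red fluorescence (ex 595/em 615) imaged in HepG2 cells after 24 h compound exposure at 37 C, with Hoechst nuclear counterstain (ex 352/em 461) allowing per-cell normalisation.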

[9] = target: Androgen receptor (Homo sapiens) (UniProt P10275); experiment: qHTS assay to identify small molecule antagonists of the androgen receptor (AR) signaling pathway using the MDA cell line in the presence of 0.5 nM R1881 (AID 1259243); also: nearly all actives have a fitted effect of over 50% in size; also: potency is read from the fitted curve at half-maximal effect
Summary of the method: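 Luminescent reporter readout (ONE-Glo, 30 min, room temperature) after 16 hr co-treatment of MDA-kb2 cells with test compounds and 0.5 nM R1881 final, at 37C without CO2. The MMTV-driven luciferase responds to both AR and GR.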

[10] = target: Estrogen receptor (Homo sapiens) (UniProt P03372); experiment: qHTS assay to identify small molecule antagonists of the estrogen receptor alpha (ER-alpha) signaling pathway using the BG1 cell line in the presence of 0.1 nM 17-beta-estradiol (AID 1259244); also: nearly all actives have a fitted effect of over 50% in size; also: potency is read from the fitted curve at half-maximal effect
Summary of the method: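 Luciferase luminescence (ONE-Glo, 30 min at room temperature) was read after 22 hr at 37C exposure to compounds plus 17beta-estradiol at 0.1 nM final. Cells were VM7Luc4E2 with endogenous ER-alpha and an ERE-driven luciferase, pre-cultured 5 days in hormone-depleted medium.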

Measured: Potency

Sequence of Estrogen receptor (Homo sapiens) (P03372 whole entry, looked up): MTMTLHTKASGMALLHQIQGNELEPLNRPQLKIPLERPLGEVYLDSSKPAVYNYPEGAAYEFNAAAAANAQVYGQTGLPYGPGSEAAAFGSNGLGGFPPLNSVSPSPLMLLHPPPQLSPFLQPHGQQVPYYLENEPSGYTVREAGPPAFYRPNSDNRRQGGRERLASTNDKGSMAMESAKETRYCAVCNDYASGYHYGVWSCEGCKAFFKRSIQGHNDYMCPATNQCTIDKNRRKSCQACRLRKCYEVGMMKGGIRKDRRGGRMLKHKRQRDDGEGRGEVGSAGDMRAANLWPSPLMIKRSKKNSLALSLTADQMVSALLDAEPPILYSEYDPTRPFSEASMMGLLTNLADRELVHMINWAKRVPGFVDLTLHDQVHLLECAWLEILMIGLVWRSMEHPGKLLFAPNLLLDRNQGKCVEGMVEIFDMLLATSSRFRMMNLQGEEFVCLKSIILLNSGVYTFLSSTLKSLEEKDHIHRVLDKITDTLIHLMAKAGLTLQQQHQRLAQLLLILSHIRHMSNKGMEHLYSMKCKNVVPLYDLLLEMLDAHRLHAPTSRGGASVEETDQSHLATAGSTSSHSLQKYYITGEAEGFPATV
Sequence of Androgen receptor (Homo sapiens) (P10275 whole entry, looked up): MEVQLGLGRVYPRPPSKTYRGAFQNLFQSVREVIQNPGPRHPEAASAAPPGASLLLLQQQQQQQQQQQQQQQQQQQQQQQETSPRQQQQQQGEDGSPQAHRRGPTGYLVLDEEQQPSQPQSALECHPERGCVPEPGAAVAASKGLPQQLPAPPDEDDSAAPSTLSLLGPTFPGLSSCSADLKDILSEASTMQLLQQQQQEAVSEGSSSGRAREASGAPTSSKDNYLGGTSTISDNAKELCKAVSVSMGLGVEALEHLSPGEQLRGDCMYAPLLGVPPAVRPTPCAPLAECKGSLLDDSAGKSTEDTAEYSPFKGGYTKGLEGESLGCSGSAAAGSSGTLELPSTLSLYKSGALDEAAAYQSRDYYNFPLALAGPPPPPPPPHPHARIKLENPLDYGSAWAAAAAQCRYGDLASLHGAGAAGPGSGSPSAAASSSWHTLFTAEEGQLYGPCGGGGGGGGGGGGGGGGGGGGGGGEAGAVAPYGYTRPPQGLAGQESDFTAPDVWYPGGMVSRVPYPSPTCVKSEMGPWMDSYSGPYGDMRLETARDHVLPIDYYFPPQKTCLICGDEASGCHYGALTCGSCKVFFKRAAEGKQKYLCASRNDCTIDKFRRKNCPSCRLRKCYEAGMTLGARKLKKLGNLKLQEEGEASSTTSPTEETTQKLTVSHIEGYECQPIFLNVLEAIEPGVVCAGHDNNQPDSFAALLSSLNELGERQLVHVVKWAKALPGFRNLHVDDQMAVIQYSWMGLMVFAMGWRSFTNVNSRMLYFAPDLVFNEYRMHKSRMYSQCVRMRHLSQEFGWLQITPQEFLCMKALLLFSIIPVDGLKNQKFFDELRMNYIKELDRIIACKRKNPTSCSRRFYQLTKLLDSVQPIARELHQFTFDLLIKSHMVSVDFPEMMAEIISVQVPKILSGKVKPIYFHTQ

CCCCC(CC)(CO)CO
not listed: [8] | [9] | [10]
inactive: all other assays above

CCCCCC(CO)CCC (stereo not drawn)
not listed: [8] | [9] | [10]
inactive: all other assays above

COc1cc(C(C)(C)C)c(O)c(C(C)(C)C)c1
not listed: [8] | [9] | [10]
inactive: all other assays above

C[C@@H](C1=C(CCN(C)C)Cc2ccccc21)c1ccccn1
inactive: [1] | [8] | [3] | [6]

C=CC(C)(CCC=C(C)C)OC(=O)c1ccccc1 (stereo not drawn)
inactive: [1] | [3] | [4] | [5] | [6] | [7]

CCCCc1cc2ccccc2c(OCCN(C)C)n1
inactive: [1] | [2] | [3] | [4] | [5] | [6]

CN1CCC(=C2c3ccccc3CCc3sccc32)CC1
active: [7] 2.98 µM
inactive: [1] | [2] | [3] | [5] | [6]

c1ccc(OCc2ccc(CCCN3CCOCC3)cc2)cc1
inactive: [8] | [3] | [4] | [5] | [6]
active: [9] 29.8 µM

CCCCCCCCCCCCCCCC(=O)OC/C=C(C)/C=C/C=C(C)/C=C/C1=C(C)CCCC1(C)C
inactive: [1] | [2] | [3] | [4] | [5] | [6]

Oc1ccc(Cc2ccccc2)cc1
inactive: [1] | [3] | [6]

CC(C)(Oc1ccc(Cl)cc1)C(=O)OCCCOC(=O)C(C)(C)Oc1ccc(Cl)cc1
not listed: [1] | [4] | [8]
inactive: all other assays above

Cc1cc(O)ccc1N
active: [9] 43.5 µM | [10] 15.4 µM | [4] 27.4 µM | [5] 48.8 µM | [7] 17.3 µM
inactive: [3] | [6]

O=C(c1ccccc1)c1ccc2n1CCC2C(=O)O (stereo not drawn)
inactive: [1] | [8] | [3] | [5] | [6] | [7]

NC(N)=N/N=C/c1c(Cl)cccc1Cl
inactive: [10] | [2] | [3] | [6]
active: [9] 23.7 µM | [4] 11.9 µM | [5] 10.6 µM

CC(C)CCCCCCOC(=O)c1ccc(C(=O)OCCCCCCC(C)C)c(C(=O)OCCCCCCC(C)C)c1
inactive: [1] | [3] | [4] | [5] | [6] | [7]

C=CC(=O)OCCOC(=O)CCC(=O)O
inactive: [1] | [2] | [3] | [4] | [6]
active: [7] 61.1 µM

N[C@H]1C(O)O[C@H](CO)[C@H](O)[C@@H]1O (stereo partly drawn)
not listed: [1] | [7] | [8]
inactive: all other assays above

CN1CCN(C2=Nc3ccccc3Sc3ccc(Cl)cc32)CC1
active: [8] 11.2 µM
not listed: [1] | [10]
inactive: all other assays above

CC(C)c1cccc(C(C)C)c1NC(=O)NS(=O)(=O)c1cc(C(C)(C)O)co1
inactive: [1] | [2] | [3] | [4] | [5] | [6]

CCOc1ccc(NC(=O)CC(C)=O)cc1
inactive: [1] | [3] | [4] | [5] | [6] | [7]

CCCCCCOC(=O)CCC
not listed: [8] | [9] | [10]
inactive: all other assays above

Nc1nc(CC(=O)O)cs1
not listed: [8] | [9] | [10]
inactive: all other assays above

O=C(CC(=O)c1ccccc1)c1ccccc1
active: [2] 2.93 µM
inactive: [1] | [3] | [5] | [7]

CC(=O)c1c(C)c([N+](=O)[O-])c(C(C)(C)C)c([N+](=O)[O-])c1C
inactive: [1] | [3] | [4] | [5] | [6]

O=C(O)[C@@H]1[C@H]2C[C@H]3c4[nH]c5ccccc5c4CCN3C[C@@H]2CC[C@@H]1O
not listed: [1]
inactive: all other assays above

C=C(C)C(=O)OCCOc1ccccc1
active: [7] 43.3 µM
inactive: [9] | [10] | [3] | [6]

CCN(CC)C(C)=O
not listed: [8] | [9] | [10]
inactive: all other assays above

O=CNc1ccccc1
not listed: [8] | [9] | [10]
inactive: all other assays above

Cn1c(N)nc2nc[nH]c2c1=O
not listed: [8] | [9] | [10]
inactive: all other assays above

NCc1ccccc1
not listed: [8] | [9] | [10]
inactive: all other assays above

O=C(/C=C/c1ccc(O)c(O)c1)O[C@@H]1C[C@](O)(C(=O)O)C[C@@H](O)[C@H]1O
not listed: [8] | [9] | [10]
inactive: all other assays above

CC(C)=CCCC(C)CC=O (stereo not drawn)
inactive: [1] | [2] | [3] | [4] | [6] | [7]

CC(C)c1ccccc1C(C)C
inactive: [1] | [3] | [4] | [5] | [6] | [7]

CC(=O)c1ccc2c(c1)[C@H](NC(=O)c1ccc(F)cc1)[C@@H](O)C(C)(C)O2
inactive: [1] | [2] | [3] | [6] | [7]

CC(O)C1CCCCC1 (stereo not drawn)
inactive: [1] | [2] | [3] | [5] | [6] | [7]

S=C(S)NCCNC(=S)S
not listed: [8] | [9] | [10]
inactive: all other assays above

CCCCC(CC)COCCCN (stereo not drawn)
inactive: [10] | [3] | [4] | [5] | [6] | [7]
